Sampled rows, rich in hits. Any-hit rate of the full collection: about 19%.
TDP1 cell noCPT = qHTS for Inhibitors of human tyrosyl-DNA phosphodiesterase 1 (TDP1): qHTS in cells in absence of CPT | AID 686978, 2013 | Potency, µM (highest dose often 46.2 µM), for inactives: top-dose activity change, negative = growth inhibition, most hits filed as inhibitors | 420,000 compounds, 15% hits | DT40 Tdp1-/- hTDP1 cells, no CPT, ATP luminescence, 48 h; further: potency means the concentration at half of the fitted maximal effect; nearly all actives have a fitted effect of over 55% in size
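DT40 Tdp1-/-;hTDP1 cells, no CPT (DMSO vehicle only), 400 cells/well; compounds pin-transferred; ≥48 hr, 37 °C; CellTiter-Glo 30 min RT dark, luminescence read.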
HT1080 IDH1KD tx = toxicity to HT-1080 IDH1 knockdown cells (counter line); HT-1080 IDH1 knockdown viability, ATP luminescence, 48 h; Potency, µM (series often up to 46.1 µM), for the others: top-dose activity, negative = toxicity, usual class: cytotoxic; 360,000 compounds, 2% hits; AID 686971;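 further: potency means the concentration at half of the fitted maximal effect; 0% = DMSO wells and -100% = cell-free medium wells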
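IDH1KD HT-1080 cells, 750/well, RPMI + 5% FBS; compound pinned after 2 h settling; 48 h, 37 °C; CellTiter-Glo luminescence; % activity normalised to DMSO and no-cell wells; curves fitted, classed by r2 and efficacy.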
IL-1B inflam inh = inhibitors of inflammasome signaling (IL-1 beta secretion). THP-1 LPS/ATP IL-1B secretion, AlphaLISA, 16 h; hits give low values. activity change, % at 57.5 µM. 360,000 compounds, 4.7% hits; in the data active means activity change below about -50%; inconclusive means mostly about -30% to -49%
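Secreted IL-1B measured by AlphaLISA bead assay after 16 h compound exposure of THP-1 cells; compounds (final up to 57.5 uM) added 1 h before LPS (250 ng/mL) and ATP (1.25 mM) stimulation; lower signal means less secretion.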
HT1080-NT tox = kills 2HG-producing HT-1080-NT fibrosarcoma cells. HT-1080-NT fibrosarcoma viability, CellTiter-Glo ATP luminescence, 48 h. Potency, µM (doses to about 46.1 µM), for inactives: top-dose activity, negative = less viability, actives largely listed as cytotoxic. 360,000 compounds, 1.6% hits;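 further: NT is the 2HG producing partner of a matched IDH1 knockdown line; potency means the concentration at half of the fitted maximal effect; 0% = DMSO-treated cells and -100% = media-only wells without cells; nearly all actives have a fitted effect of over 55% in size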
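Compounds were tested in concentration-response format on HT-1080-NT cells for 48 hours at 37 degrees C. Cell viability came from CellTiter-Glo luminescence; curves were classified by r2, response magnitude and activity.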
TDP1 cell CPT = DT40-hTDP1 cell growth loss with CPT. chicken DT40 Tdp1-/-;hTDP1 cells + 20 nM CPT, ATP luminescence, 48 h. Potency, µM (doses to about 46.2 µM), without a hit: top-dose activity change, negative = growth inhibition, hits mostly inhibitors. 420,000 compounds, 12% hits; further: potency means the concentration at half of the fitted maximal effect; nearly all actives have a fitted effect of over 55% in size
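Cell growth measured by CellTiter-Glo luminescence after a minimum 48 h, 37 C compound exposure with 20 nM CPT in Tdp1-knockout DT40 cells stably expressing hTDP1, seeded 400/well; qHTS titration format.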
* hit, by the source's call; ? = inconclusive; / = not tested or not shown. Unless noted, the call rests on the fitted dose curve; in most records, active means well fitted curve in the direction sought with a large enough effect; inconclusive means small, poorly fitted or top-dose-only effect, or another doubt; inactive means no such curve, though single readings can be large; an effect the other way counts as inactive or inconclusive. Unless noted, on the % scale 0 is the no-effect control and ±100 the full control effect.

SMILES	TDP1 cell noCPT	HT1080 IDH1KD tx	IL-1B inflam inh	HT1080-NT tox	TDP1 cell CPT
S=C(NCCCc1ccccc1)Nc1ccccc1	?	-0.2%	31.8	-12.1%	23.1µM*
COc1ccc(C(CCN2CCOCC2)c2c(OC)cc(OC)c3ccc(=O)oc23)cc1 (stereo unspecified)	20.6µM*	0.5%	-2.7	-0.7%	?
CSC(=S)N/N=C/c1ccc(N(C)C)cc1	5.17µM*	20.4%	6.3	8.5%	4.61µM*
COc1cc(C(CCN2CCCC2)c2c(OC)cc(OC)c3c(-c4ccccc4)cc(=O)oc23)cc(OC)c1OC (stereo unspecified)	20.6µM*	-18.6%	17.4	-26.4%	16.4µM*
Cc1c(-c2ccc(Cl)cc2)oc(=O)c2c(N)n(-c3ccccc3)nc12	7.31µM*	-17.0%	0.0	-0.2%	?
COc1ccc(Br)cc1CNC(=O)CCCn1c(=O)c2cccn2c2ccccc21	23.1µM*	/	/	/	?
C/C(=N\Nc1cc(N2CCOCC2)nc(C)n1)c1ccc(F)cc1	?	-16.4%	?	-17.5%	?
COc1ccc(-c2cc(C(=O)NCC3CCCO3)c3cc(C(C)C)ccc3n2)cc1 (stereo unspecified)	?	11.2%	?	5.2%	16.4µM*
COc1ccc(OC(C)c2nc3ccccc3[nH]2)cc1 (stereo unspecified)	?	/	/	/	-28.4%
CC1(C(=O)NS(=O)(=O)c2cccs2)CCN1C(=O)CCc1ccc(Cl)cc1Cl (stereo unspecified)	9.3%	22.7%	41.1	-1.1%	11.7%
CCOC(=O)N1CCC(NC(=O)c2cnn(-c3ccc(F)cc3F)c2C2CCN(C(=O)OC(C)(C)C)CC2)CC1	-19.9%	/	/	/	5.2%
Cc1ccc(/C=C/C(=O)N2CCc3ccccc32)o1	13µM*	?	-80.8*	-2.0%	6.51µM*
COc1ccc(-c2ccc3c(c2)S(=O)(=O)c2cccc(C(=O)NC4CC4)c2C3=O)cc1OC	-27.2%	-18.6%	-2.4	5.9%	?
COc1ccc(-c2noc(CSc3nc4sc(C)c(C)c4c(=O)n3-c3ccccc3)n2)cc1OC	?	-13.0%	23.9	13.4%	?
COc1cc(Nc2nc3c(S(=O)(=O)c4cccc(Cl)c4)nnn3c3ccsc23)cc(OC)c1	7.31µM*	/	/	/	9.2µM*
FC(F)(F)c1nnc2ccc(N3CCCCC3)nn12	-23.1%	5.6%	91.8	-0.5%	9.7%
Cc1ccc(C(=O)N2CCN(c3ccc(NC(=S)NC(=O)c4cccs4)cc3)CC2)cc1	20.6µM*	-3.7%	-54.5*	-13.8%	?
Cc1ccc(CN2CCN(/N=C\c3cccc([N+](=O)[O-])c3)CC2)cc1	?	-21.4%	-61.6*	-17.0%	3.1%
Cc1cccc(C(=O)NC2CCN(C(=O)Nc3ccc(F)cc3)CC2)c1	-29.0%	0.3%	-3.3	2.2%	-20.5%
COc1ccc2c(c1)OC[C@H]1[C@H]2N2C(=O)c3ccc(F)cc3NC(=O)[C@@]2(C)[C@H]1c1ccccc1	23.1µM*	?	-54.3*	?	18.4µM*
Cc1cc(CNC(=O)c2ccc3c(c2)OCO3)c2ccccc2n1	4.61µM*	?	103.8	?	7.31µM*
CN(C)CCCn1c(=O)n(CCc2ccccc2)c(=O)c2c3c(sc21)CCCCC3	23.1µM*	0.1%	?	5.2%	?
CN1CCN(C(=O)c2ccc(CNS(=O)(=O)c3cccc(Cl)c3)cc2)CC1	-10.8%	4.0%	8.5	-0.7%	-10.6%
O=C(CC1NCCNC1=O)Nc1cccc([N+](=O)[O-])c1 (stereo unspecified)	?	-3.5%	9.1	-6.3%	?
CCOC(=O)C1CCN(C(=O)Cn2nc(C)n3nc(-c4ccc(OC)cc4)cc3c2=O)CC1	20.6µM*	0.2%	9.0	1.5%	23.1µM*
CCCC(=O)N1CCN(c2ccc(NC(=O)C(C)(C)C)cc2)CC1	-12.0%	9.9%	8.3	11.3%	13.2%
